Source: PubChem BioAssay AID488969 (Vanderbilt High Throughput Screening Facility, 2010)
In all, about 110,000 compounds were measured (“z-score”: median about -0.1, highest 2% from about 2 on). This excerpt belongs to a sample that is enriched for the highest values. Calls of active or inactive are those of the source.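 How the source made its calls: active means z-score in the third read window above 3 or below -3; inactive means the rest.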

molecular target: Metabotropic glutamate receptor 8 (Rattus norvegicus) (UniProt P70579); assay: mGluR8 Gi/Go-coupled signaling modulation – cell-based, rat, thallium flux, HTS, primary screen (AID 488969); conditions: HEK293 rat mGluR8, GIRK (G protein-gated inwardly rectifying potassium channel) thallium flux, FluoZin2; at 10 µM; stronger effect = higher value; submaximal glutamate (EC20) added with thallium
Sequence (P70579 whole entry, looked up): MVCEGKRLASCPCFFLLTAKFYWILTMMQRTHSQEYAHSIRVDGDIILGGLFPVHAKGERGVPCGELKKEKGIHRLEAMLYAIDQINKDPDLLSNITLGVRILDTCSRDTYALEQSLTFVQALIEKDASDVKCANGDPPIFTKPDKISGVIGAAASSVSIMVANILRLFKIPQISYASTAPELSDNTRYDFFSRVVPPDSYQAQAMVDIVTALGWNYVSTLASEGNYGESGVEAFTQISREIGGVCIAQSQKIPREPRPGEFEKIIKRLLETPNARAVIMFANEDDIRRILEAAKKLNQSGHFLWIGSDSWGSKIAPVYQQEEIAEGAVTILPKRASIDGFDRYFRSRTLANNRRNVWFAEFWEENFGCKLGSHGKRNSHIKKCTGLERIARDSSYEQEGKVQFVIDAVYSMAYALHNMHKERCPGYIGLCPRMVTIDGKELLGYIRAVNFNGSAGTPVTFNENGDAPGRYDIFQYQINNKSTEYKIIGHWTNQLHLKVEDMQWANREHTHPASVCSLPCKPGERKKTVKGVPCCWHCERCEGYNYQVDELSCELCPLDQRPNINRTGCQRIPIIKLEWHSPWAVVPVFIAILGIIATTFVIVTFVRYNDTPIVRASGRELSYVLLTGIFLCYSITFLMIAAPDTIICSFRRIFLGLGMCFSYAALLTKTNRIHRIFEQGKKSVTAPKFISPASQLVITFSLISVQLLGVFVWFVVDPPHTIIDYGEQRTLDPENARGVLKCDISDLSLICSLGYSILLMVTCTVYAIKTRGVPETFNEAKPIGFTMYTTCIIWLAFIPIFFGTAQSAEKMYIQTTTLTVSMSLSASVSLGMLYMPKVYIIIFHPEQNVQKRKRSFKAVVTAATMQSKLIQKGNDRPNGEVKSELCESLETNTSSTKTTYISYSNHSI

Compound | z-score
CC(=O)CCc1oc2ccc(NC(C)=O)cc2c1-c1ccc(C)o1 | -0.484
CC(OC(=O)Cc1coc2cc3c(cc12)CCC3)C(=O)NCc1ccc2c(c1)OCO2 (stereo not drawn) | 0.706
CCCc1nn(C(=O)c2ccccc2)c2c1C(=O)CC(C)(C)C2 | 0.0989
Cc1ccc(C(=O)CC(=O)COc2ccc(Cl)cc2)cc1 | 5.07 (active)
CCc1ccc(NCc2cc3c(C)nn(-c4ccccc4)c3[nH]c2=O)cc1 | 5.48 (active)
C1CCCC(N2CCNCC2)CC1 | 0.33
CCN(CC)CCCNC(=O)C1c2ccccc2Oc2ccccc21 | 0.199
CC1CCN(C(=O)Cc2nn(C)c(=O)c3ccccc23)CC1 | 0.733
Cc1cc(N2CCOCC2)n2ncc(-c3ccccc3)c2n1 | -0.401
OCCNCCOc1ccccc1-c1ccccc1 | -0.00757
O=C(O)c1cc(NS(=O)(=O)c2ccc(N3CCCCC3)c([N+](=O)[O-])c2)cc(C(=O)O)c1 | -0.105
Cc1cccc(-n2c(-c3csc(C)c3)n[nH]c2=S)c1 | 0.189
O=c1ccn(-c2cccc(C(F)(F)F)c2)nc1-c1ccn(-c2ccccc2)n1 | -0.401
CN(C)c1ncnc2c1ncn2C1OC(CO)C(O)C1O (stereo not drawn) | -0.162
Cn1c(SCC(=O)NCc2ccco2)nc2ccccc2c1=O | -0.354
Cc1ccc(C)c(NC(=S)NNC(=O)c2ccco2)c1 | -0.0706
CCOc1ccc(NC(=O)CSCC(=O)O)cc1 | -0.178
Cc1ccc(-c2nnc(Nc3ccccc3)o2)cc1 | 1.1
O=S(Cc1ccc(Br)cc1)Cc1nnc(SCc2c(Cl)cccc2Cl)n1-c1ccccc1 (stereo not drawn) | 0.0461
Cc1ccc(Nc2nc(N)c([N+](=O)[O-])c(N3CCCC(C)C3)n2)cc1C (stereo not drawn) | 2.26
CCNC(=S)SCCOc1ccc(C)cc1 | 0.376
Cc1ccc(C2NC(c3ccc(C)cc3)C(C)C(=NO)C2C)cc1 (stereo not drawn) | -0.376
CC1=C(C)C(c2ccccc2)NC(=S)N1 (stereo not drawn) | 3.39 (active)

Compound | z-score
CN(C)c1ccc(/C=C/C(=O)c2ccccc2)cc1[N+](=O)[O-] | -0.207
CC(=O)Oc1c(C(=O)c2nnc(C)o2)c(=O)n(C)c2ccccc12 | -0.074
CC(=O)c1ccc(OCCCC(=O)Nc2ccc(C)c(S(=O)(=O)N(C)C)c2)cc1 | 0.136
CC(=O)N1CCN=C1SCc1ccc(F)cc1 | 0.0688
Cc1ccc(S(=O)(=O)Nc2cc(C(F)(F)F)ccc2N2CCOCC2)cc1 | 0.266
Cc1ccc2cc(CN(CCN3CCCC3)C(=O)Nc3ccccc3)c(=O)[nH]c2c1C | -0.236
O=C(NC(=S)Nn1cnc2c(cnn2-c2ccccc2)c1=O)c1ccc(Oc2ccccc2)cc1 | 2.08
NC(=O)c1oc2ccccc2c1NC(=O)c1nc2ccccc2s1 | -0.927
CC(NC(=O)NC1CCCCC1)C(c1cccs1)N1CCN(Cc2ccccc2)CC1 (stereo not drawn) | -1.18
COC(=O)c1ccc2c(=O)n(C3CCCCC3)c(SCC#N)nc2c1 | 3.63 (active)
CC(=O)Nc1ccc(Oc2cc(C#N)c(C#N)cc2N2CCOCC2)cc1 | 0.123
O=C(OCCN1C(=O)c2cccc3c(N4CCOCC4)ccc(c23)C1=O)c1ccccc1Cl | -0.723
NC(=S)N=Nc1c(O)n(Cc2ccc(Br)cc2)c2ccccc12 | -0.0836
Cc1ccc(C)c(OCCCC(=O)Nc2nccs2)c1 | -0.0356
COc1ccc(OC)c(C(=O)CSc2nccc(-c3ccc(Br)cc3)n2)c1 | -0.268
Cc1ccc(S(=O)(=O)NCCCCC(NC(=O)OC(C)(C)C)C(=O)O)cc1 (stereo not drawn) (tested in a mixture with another compound) | -0.148
O=C(CN1C(=O)c2ccccc2C1=O)NCCc1c[nH]c2ccccc12 | -0.164
O=C(NC(=S)N1CCN(c2c(Cl)cccc2[N+](=O)[O-])CC1)c1cccs1 | -4.63 (active)
O=C(CSc1nc(CCC2CCCC2)nc2ccccc12)NCc1ccc2c(c1)OCO2 | 8.15 (active)
COc1cc(NC2=Nc3cccc4cccc2c34)cc(OC)c1OC | -0.385
CCOn1c(=O)c(-c2cccs2)[n+]([O-])c2ccccc21 | -2.21
CCCn1nc([N+](=O)[O-])c(C(C#N)c2nc3ccccc3s2)c(Cl)c1=O (stereo not drawn) | -2.49
CCCCCNc1nc(-c2ccccc2)cs1 | 3.86 (active)

Compound | z-score
C=CCOC(=O)Nc1c(C(=O)OC)[nH]c2ccc(Cl)cc12 | -0.103
COC(=O)c1cccc(NC(=S)Nc2cccc(Cl)c2Cl)c1 | 2.5
COC(=O)c1sccc1NC(=O)COc1ccccc1Cl | -0.212
Cc1cc(C)c(C(=O)CSc2nnc(-c3cccnc3)n2C)c(C)c1 | 0.116
O=C1CCCc2c1cc(C(=O)NC1CCSC1=O)c(=O)n2-c1ccccc1 (stereo not drawn) | -0.276
C=C(C)C1CC=C(C)/C(=N/NC(=O)COc2ccccc2C)C1 (stereo not drawn) | 1
CCCNC(=O)C1CCN(S(=O)(=O)c2ccc(-c3nn[nH]n3)cc2)CC1 | -0.171
O=c1c2cc(F)ccc2[nH]c(=S)n1CCCN1CCOCC1 | 3.11 (active)
COc1ccc(C(=O)N2N=C(c3cccc(OC)c3)CC2(O)C(F)(F)F)cc1 (stereo not drawn) | 0.326
CCOc1ccc2nc(N3C(=O)/C(=C/c4ccc(Cl)cc4)NC3=S)sc2c1 | 1.05
O=C(CN1C(=O)/C(=C\c2cccc(F)c2)Oc2ccccc21)N1CCN(c2ccccn2)CC1 | 0.117
CCC(=O)Nc1nnc(SCCOC)s1 | 0.214
CN1C(=O)/C(=C/c2ccc3c(c2)OCO3)N=C1c1ccccc1 | 0.393
O=C1Nc2ccccc2SC(c2ccccc2)C1O (stereo not drawn) | -0.0924
COc1ccccc1Nc1nnc(SCC(=O)NC(=O)Nc2ccc3c(c2)OCCO3)s1 | -0.138
O=C(NCc1ccccn1)C1CCN(Cc2cnn(-c3ccccc3)c2-n2cccc2)CC1 | -0.0285
C(/C=C/C=C/Nc1ccccc1)=Nc1ccccc1 | 16.2 (active)
COCc1nnc(NC(=O)CCSc2ccccc2)s1 | -0.0854
COc1ccc(N(C)S(=O)(=O)c2cccc(C(=O)OCC(=O)Nc3sc4c(c3C#N)CCCCC4)c2)cc1 | 0.379
Cc1ccc2c(c1)c(N=NC(N)=S)c(O)n2Cc1ccccc1 | 2.88
COc1cc(/C=N/NC(=O)C(=O)Nc2ccccn2)ccc1O | -0.198
CCOC(CNC(=O)CCc1c(C)nc2nc(C)nn2c1C)OCC | -0.308
CC(=O)N(/N=C1\Sc2ccccc2C1=O)c1ccc(C)cc1C | -0.638

Compound | z-score
CN(C)CC1CCCCC1C1(O)c2ccccc2CSc2sccc21 (stereo not drawn) | 1.47
Cc1ccccc1NC(=S)NC(=O)c1cc(-c2ccccc2)nc2ccccc12 | 7.41 (active)
Cc1sc2ncnc(SCC(=O)NCC(C)C)c2c1C | -0.208
S=C(NN=C1CCCCCC1)Nc1ccc(Cl)cc1 | 9.7 (active)
O=C(CSc1nnnn1-c1cccc(F)c1)Nc1nc2ccccc2s1 | -0.0501
Cc1cc(=O)oc2cc(OCC(=O)OCc3nnc(-c4ccccc4)o3)ccc12 | -0.34
CC(=O)NC(c1cccs1)c1cc([N+](=O)[O-])c2cccnc2c1O (stereo not drawn) | -1.44
CC(=O)Nc1cccc(C(=O)OC(C(=O)c2ccc(C)cc2)c2ccccc2)c1 (stereo not drawn) | 0.508
CCn1nc([N+](=O)[O-])c(C(C#N)c2nc3cc(C(F)(F)F)ccc3s2)c(Cl)c1=O (stereo not drawn) | 2.97
O=C(C1CCN(S(=O)(=O)c2cccc3cccnc23)CC1)N1CCn2c1nc1ccccc12 | -0.522
CCOC(=O)N1CCC(n2c(=S)[nH]c3ccccc3c2=O)CC1 | 0.582
COc1ccc(Oc2coc3cc(OC(=O)N4CCOCC4)ccc3c2=O)cc1 | -0.0315
CC(=O)c1cccc(N(CC(=O)Nc2cccnc2)S(C)(=O)=O)c1 | 0.179
Cc1nc2ccc(NC(=O)c3ccc(S(=O)(=O)N4CCOCC4)cc3)cc2s1 | -0.182
O=C1CCSc2ccc(Cl)cc2N1Cc1ccccc1 | -0.321
COc1ccc(C(=O)Nc2ccc3c(c2)OCCO3)cc1 | -0.168
Cc1cccc(NC(=S)NCC(c2cccnc2)N(C)C)c1 (stereo not drawn) | 0.286
COc1ccccc1-c1nc2cc3ccccc3cc2nc1-c1ccccc1OC | -0.377
CN=C1SC(CC(=O)Nc2sc(C)c(C)c2C(=O)OC)C(=O)N1C (stereo not drawn) | -0.51
CCOC(=O)C1=C(C)Nc2sc(C(=O)c3ccc(C)cc3)c(N)c2C1c1ccc(C(=O)OC)cc1 (stereo not drawn) | -0.284
c1ccc2c(c1)ncn2CCC1CCCCC1 | 0.093
CC(C)n1c(-c2ccccc2F)n[nH]c1=S | 0.0711
NC1=NC(=O)/C(=C/c2cccs2)S1 | -0.848

Compound | z-score
O=C(Cn1[nH]c(=O)c2ccccc2c1=O)NCc1cccnc1 | -0.377
Cc1cccc(/C=N/n2c(-c3ccccn3)n[nH]c2=S)c1 | -0.174
Cc1ccc(NC(=O)N2C(=O)C3(OCCO3)c3ccccc32)cc1 | -0.237
Cc1cc(NC(=O)c2cc3ccccc3oc2=O)no1 | 0.0723
Cc1ccc(NC(=O)c2sc3nc4c(c(-c5ccco5)c3c2N)CCC4)cc1 | -0.382
COc1ccc(-c2nc(NC(=O)c3ccc(OCC(=O)N4CCOCC4)c(OC)c3)sc2C)cc1 | -0.218
O=C(Nc1ccccc1)C1=C(O)CC(c2ccc(Cl)cc2)N2CCN=C12 (stereo not drawn) | -0.724
COCCCNCCCCOc1ccccc1-c1ccccc1 | 0.319
Cc1cccc(C)c1NC(=S)NC(=O)c1ccccc1F | 7.93 (active)
O=C(NNC1=NCCCCC1)c1ccccc1 | -0.78
O=C(CSc1nc(-c2cccs2)cc(C(F)(F)F)n1)NCc1ccccc1 | -0.654
Cc1ccc(C)c(NC(=O)CS(=O)(=O)c2cn(C)c3ccccc23)c1 | 0.61
Cc1cc(NC(=O)CSc2nc3ccccc3c(=O)n2Cc2ccccc2)no1 | 4.05 (active)
CC1(C)CN2C(=S)N(c3ccccc3)C(c3ccccc3)N2C1 (stereo not drawn) | -0.619
CCCC(=O)NC(=S)Nc1ccc(Cl)cn1 | 0.131
CN1CCN(CCNC(=O)Nc2ccccc2C(F)(F)F)CC1 | -0.464
CCOC(=O)c1c(N)sc2c(OCC)c(Br)ccc12 | 0.151
CC(C)CN1C(=O)NC(NC(=O)c2ccco2)(C(F)(F)F)C1=O (stereo not drawn) | 0.0372
CC(=O)NC(Cc1ccccc1C)C(=O)NC1CCN(c2ncccc2[N+](=O)[O-])CC1 (stereo not drawn) | -0.207
CC(=O)c1cccc(NC(=O)Cn2cc3c(n2)CCCC3)c1 | -0.279
Cc1ccc(NC(=O)N2CCc3ccccc32)cc1 | 1.99
